# Source: PubChem BioAssay (NCATS)
# Inconclusive results are not listed. Entries that show only a call come without a potency. Calls of active or inactive are those of the source. Unless noted, the call rests on the fitted dose curve; in most records, active means well fitted curve in the direction sought with a large enough effect; inconclusive means small, poorly fitted or top-dose-only effect, or another doubt; inactive means no such curve, though single readings can be large; an effect the other way counts as inactive or inconclusive.
# Experiments:
# [1] = qHTS assay for measurement of the activity of small molecule inhibitors on Zika virus induced Caspase-3 activity in human iPSC derived neural progenitor cells (hNPCs) (AID 1224857); further: nearly all actives have a fitted effect of over 65% in size
# Method in brief: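 Caspase-3/7 induction by a 6-hour ZIKV infection was quantified with a luminescent Caspase-Glo 3/7 reagent incubated 30 minutes at room temperature. Compounds were preincubated with hNPCs for 1 hour; inhibition was calculated against uninfected and infected control wells.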
# [2] = High-throughput drug toxicity screening in the BPDCN cell line Gen2.2 (AID 1224824; call rule not given here;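 further: cells exposed to compounds for 48 h before reading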); conditions: Gen2.2 BPDCN cells; at 45.8 µM (top of the series)
# Method in brief: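 CellTiter-Glo luminescence after 48 h compound exposure of Gen2.2 cells; percent activity set with DMSO as 100% and bortezomib (9.2 uM final) as 0%. Cells seeded at 500 per well, RPMI + 10% FBS, 37 °C.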
# [3] = High-throughput drug toxicity screening in the BPDCN cell line Cal-1 (AID 1224825; call rule not given here); conditions: Cal-1 BPDCN cell viability, qHTS; at 45.8 µM (top of the series)
# Method in brief: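 Cal-1 cells, 500 per well in phenol-red-free RPMI with 10% FBS, exposed to compounds for 48 hours at 37C, 5% CO2. Viability read by CellTiter-Glo luminescence; percent activity normalized to DMSO (100%) and 9.2 uM bortezomib final (0%).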
# [4] = qHTS Screen of the MIPE 4.0 Collection Against Ewings Sarcoma (RDES) (AID 1259252); further: nearly all actives have a fitted effect of over 35% in size
# Method in brief: (§1)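 Viability screen: 48 h incubation at 37C, 95% humidity, 5% CO2 with serially titrated compound, followed by CellTiter-Glo readout.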
# [5] = qHTS Screen of the MIPE 4.0 Collection Against Ewings Sarcoma (TC71) (AID 1259253); further: nearly all actives have a fitted effect of over 40% in size
# Method in brief: as §1
# [6] = qHTS Screen of the MIPE 4.0 Collection Against Ewings Sarcoma (EW8) (AID 1259255); further: nearly all actives have a fitted effect of over 35% in size
# Method in brief: as §1
# [7] = qHTS Screen of the MIPE 4.0 Collection Against Ewings Sarcoma (TC32) (AID 1259256); further: nearly all actives have a fitted effect of over 45% in size
# Method in brief: as §1
# [8] = qHTS assay for measurement of the activity of small molecule inhibitors on Zika virus induced Caspase-3 activity in human astrocytoma cells (AID 1224859)
# Method in brief: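 In SNB-19 cells plated at 250 cells/well and grown 16-20 h, compounds were applied 1 h before ZIKV (2 FFU/cell). Six hours later caspase-3/7 luminescence was recorded.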
# [9] = qHTS assay to identify small molecule inhibitors of chordoma cells - UCH-2 (AID 1259356)
structure (smiles),measurement,setting,value
Cn1cnc(CCN)c1,Potency,[1],inactive
CCOP(=O)(OCC)C(C)NC(=O)N(CCCl)N=O (stereo not drawn),"cell viability, % of control (lower = more cytotoxic)",[2],109%
same,viability (% of control),[3],103%
same,Potency,[4],inactive
same,Potency,[5],inactive
same,Potency,[6],inactive
same,Potency,[7],inactive
CC(C)N(CCNC(=O)CN1CCCC1=O)C(C)C,"cell viability, % of control (lower = more cytotoxic)",[2],108%
same,viability (% of control),[3],111%
same,Potency,[4],inactive
same,Potency,[6],inactive
same,Potency,[7],inactive
CN[C@@H]1Cc2cccc3[nH]c(=O)n(c23)C1,"cell viability, % of control (lower = more cytotoxic)",[2],231%
same,viability (% of control),[3],119%
same,Potency,[8],inactive
same,Potency,[4],inactive
same,Potency,[5],inactive
same,Potency,[6],inactive
same,Potency,[7],inactive
CC[C@@H]1C(=O)OC[C@@H]1Cc1cncn1C,Potency,[1],inactive
CCCCCCCCc1ccc(O)cc1,Potency,[8],inactive
CC(=O)[C@H]1CCC2C3CC[C@H]4C[C@H](O)CC[C@]4(C)C3CC[C@@]21C (stereo partly drawn),Potency,[1],inactive
same,Potency,[8],inactive
CCCN1CCC[C@H](c2cccc(O)c2)C1,Potency,[1],inactive
same,Potency,[8],inactive
same,Potency,[9],inactive
NCCc1c[nH]c2ccccc12,Potency,[1],inactive
same,Potency,[8],inactive
C[N+]1(C)C2CCC1CC(OC(=O)C(CO)c1ccccc1)C2 (stereo not drawn),Potency,[1],inactive
same,Potency,[8],inactive
c1ccc(C2(c3ccccc3)CC2C2=NCCN2)cc1 (stereo not drawn),Potency,[8],inactive
same,Potency,[9],inactive
O=C(O)CC[N+](=O)[O-],Potency,[1],inactive
same,Potency,[8],inactive
CC(C)Oc1cccnc1N(C)C1CCN(Cc2ccccc2)CC1,Potency,[1],inactive
same,Potency,[8],inactive
CC[N+]1(CCOC(=O)C(O)(c2ccccc2)c2ccccc2)CCCCC1,Potency,[1],inactive
same,Potency,[9],inactive
c1ccc2sc(C3(N4CCCCC4)CCCCC3)cc2c1,Potency,[1],inactive
same,Potency,[8],inactive
CCCN(CCC)C1CCc2ccc(O)cc2C1 (stereo not drawn),Potency,[1],inactive
same,Potency,[8],inactive
Clc1cnc(Oc2ccc(Oc3ncc(Cl)cc3Cl)cc2)c(Cl)c1,Potency,[1],inactive
same,Potency,[8],inactive
NC(=NCCC[C@H](N)C(=O)O)N[N+](=O)[O-],Potency,[1],inactive
same,Potency,[8],inactive
NC(CP(=O)(O)O)C(=O)O (stereo not drawn),Potency,[1],inactive
same,Potency,[8],inactive
NCCc1c[nH]c2ccc(O)cc12,Potency,[1],inactive
same,Potency,[8],inactive
O=C(Cc1ccc(Cl)c(Cl)c1)N1CCCCC1CN1CCCC1 (stereo not drawn),Potency,[1],inactive
same,Potency,[8],inactive
CN[C@@H]1C[C@@H](c2ccc(Cl)c(Cl)c2)c2ccccc21,Potency,[1],inactive
same,Potency,[8],inactive
same,Potency,[9],inactive
CC(C)NC(C)Cc1ccc(I)cc1 (stereo not drawn),Potency,[8],inactive
same,Potency,[9],inactive
C/C=C(/C)C(=O)O[C@H]1C(C)=C2[C@H]([C@@H]1OC(=O)CCCCCCC)[C@@](C)(OC(C)=O)C[C@H](OC(=O)CCC)[C@@]1(O)[C@H]2OC(=O)[C@@]1(C)O,Potency,[1],inactive
same,Potency,[8],inactive
NC1CCc2cc(O)c(O)cc2C1 (stereo not drawn),Potency,[1],inactive
same,Potency,[8],inactive
NC(=O)CN1CC(O)CC1=O (stereo not drawn),Potency,[1],inactive
same,Potency,[8],inactive
same,Potency,[9],inactive
O=C(O)[C@@H]1CCN1,Potency,[8],inactive
NCc1cc(=O)[nH]o1,Potency,[1],inactive
same,Potency,[8],inactive
C=CCN1CC[C@]23CCCCC2[C@H]1Cc1ccc(O)cc13 (stereo partly drawn),Potency,[1],inactive
CCCN1CCO[C@@H]2c3cc(O)ccc3OC[C@H]21,Potency,[1],inactive
same,Potency,[8],inactive
COc1cc(C(O)CN)ccc1O (stereo not drawn),Potency,[1],inactive
same,Potency,[8],inactive
CS(=N)(=O)CC[C@H](N)C(=O)O (stereo partly drawn),Potency,[1],inactive
same,Potency,[8],inactive
C[C@]12CCC3C(CC[C@H]4C[C@H](O)CC[C@]34C)C1CC[C@@H]2C(=O)CO (stereo partly drawn),Potency,[1],inactive
same,Potency,[8],inactive
Cc1nccc2c1[nH]c1ccccc12,Potency,[1],inactive
same,Potency,[8],inactive
C[C@]12N[C@H](Cc3ccccc31)c1ccccc12,Potency,[1],inactive
same,Potency,[8],inactive
same,Potency,[9],inactive
CC(Cc1ccc(O)cc1)NCC(O)c1cc(O)cc(O)c1 (stereo not drawn),Potency,[1],inactive
same,Potency,[8],inactive
same,Potency,[9],inactive
CCCCc1ccc(C(=O)O)nc1,Potency,[1],inactive
same,Potency,[8],inactive
same,Potency,[9],inactive
CCCN(CCC)[C@@H]1CCc2ccc(O)cc2C1,Potency,[1],inactive
same,Potency,[8],inactive
CCCCCCCCCCCCCCCC[N+](C)(C)C,Potency,[1],inactive
same,Potency,[8],inactive
same,Potency,[9],inactive
C#CCOC(=O)C1=CCCN(C)C1,Potency,[1],inactive
same,Potency,[8],inactive
CN1C2CCC1CC(OC(=O)c1cc(Cl)cc(Cl)c1)C2 (stereo not drawn),Potency,[1],inactive
same,Potency,[8],inactive
C[C@@H](N)Cc1cnc[nH]1,Potency,[1],inactive
same,Potency,[8],inactive
CC(=O)NCCc1c[nH]c2ccccc12,Potency,[8],inactive
NC(CCP(=O)(O)O)C(=O)O (stereo not drawn),Potency,[1],inactive
same,Potency,[8],inactive
O=C(O)Cc1cnc[nH]1,Potency,[1],inactive
same,Potency,[8],inactive
